Among the data in PubChem BioAssay (NCATS) are Potency values, retold here.

Records with an inconclusive call do not appear. A call without a number means that no potency is given here. The source made the active and inactive calls. Calls follow the shape of the dose curve; as a rule, active = well fitted inhibition curve with a large enough effect; inconclusive = small, poorly fitted or top-dose-only effect; inactive = no such curve, though single readings can be large or run the other way.
Potency is read from the fitted curve at half-maximal effect.

In the assay the target is Glutaminase kidney isoform, mitochondrial (Homo sapiens) (UniProt O94925). As to the kind of experiment: qHTS for Inhibitors of Glutaminase (GLS): LOPAC Validation (AID 624146). Also: nearly all actives have a fitted effect of over 60% in size. The settings on record: glutaminase enzyme activity inhibition; series mostly up to 46.1 µM. The method in brief: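 Read-out is an Amplex red fluorescence increase coupled through glutamate oxidase and HRP, measured before and after 30 min room-temperature incubation. hKGA is in 45 mM KH2PO4 (pH 8.2) with 0.02% Tween-20; glutamine added as 1mM solution.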
Chain of Glutaminase kidney isoform, mitochondrial (Homo sapiens) (O94925 whole entry, looked up, canonical isoform): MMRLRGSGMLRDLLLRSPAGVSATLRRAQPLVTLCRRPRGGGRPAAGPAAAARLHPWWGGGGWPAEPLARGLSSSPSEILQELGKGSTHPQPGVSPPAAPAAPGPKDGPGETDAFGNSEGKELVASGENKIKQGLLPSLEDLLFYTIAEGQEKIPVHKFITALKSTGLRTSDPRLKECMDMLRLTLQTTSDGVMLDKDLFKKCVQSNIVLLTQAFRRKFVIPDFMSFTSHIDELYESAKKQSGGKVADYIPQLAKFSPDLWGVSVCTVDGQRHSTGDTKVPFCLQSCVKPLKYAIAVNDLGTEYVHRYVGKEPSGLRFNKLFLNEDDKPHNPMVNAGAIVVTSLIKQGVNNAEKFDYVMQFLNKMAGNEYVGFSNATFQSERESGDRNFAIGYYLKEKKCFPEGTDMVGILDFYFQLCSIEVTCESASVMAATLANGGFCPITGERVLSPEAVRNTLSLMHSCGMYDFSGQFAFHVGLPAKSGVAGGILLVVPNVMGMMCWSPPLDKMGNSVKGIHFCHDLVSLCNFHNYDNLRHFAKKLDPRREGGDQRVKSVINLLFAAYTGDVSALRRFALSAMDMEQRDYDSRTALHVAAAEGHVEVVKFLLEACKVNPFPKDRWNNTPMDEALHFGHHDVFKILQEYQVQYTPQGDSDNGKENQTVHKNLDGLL
(In general: qHTS replaces the single test concentration by a dilution series.)
In the case of `CC1CN(S(=O)(=O)c2cccc3cnccc23)CCN1` (centres undefined), the Potency entry was “inactive”. With `Cn1ncc(S(=O)(=O)Cc2ccccc2)c(Br)c1=O` the entry was “inactive”; with `O=C(O)CC[C@@H](C(=O)O)N1C(=O)c2ccccc2C1=O`, “inactive”. With `O=C(O)[C@@H]1C[C@H](C(=O)O)N1` the entry was “inactive”. As for `O=C(/C=C/c1ccc(O)c(O)c1)OCCc1ccccc1`, the figure is 891 nM (active); as for `NC(=O)C(=O)O`, “inactive”.

With `N#C/C(=C\c1c[nH]c2ccccc12)C(=O)c1ccc(O)c(O)c1`, the Potency was 1120 nM (active). With `C#CCN1C(C)=C(C(=O)OC)C(c2cccc([N+](=O)[O-])c2)C(C(=O)OCC)=C1C` (centres undefined) the entry was “inactive”. `CCCCCC(O)c1cccc(OCc2ccc3ccccc3n2)c1` (centres undefined): the Potency result was “inactive”. As for `CNc1ncnc2c1ncn2[C@@H]1O[C@H](CO)[C@@H](O)[C@H]1O`, the entry is “inactive”. As for `COC1=C(OC)C(=O)c2ccccc2C1=O`, the figure is 10000 nM (active).

For `CCCCCCCCCCCCCCCCCCNC(=O)OCC(COP(=O)([O-])OCC[n+]1ccsc1)OC` (centres undefined), the Potency result is “inactive”. Take `CC(COc1ccc(/C=C/c2ccccc2)cc1)[N+](C)(C)C` (centres undefined): the Potency entry is “inactive”. With `CN=c1nc(-c2ccccc2)n(-c2ccccc2)s1` the entry was “inactive”; with `Cc1nc2sccn2c(=O)c1CCN1CCC(=C(c2ccccc2)c2ccc(F)cc2)CC1`, “inactive”.

On to `O=C(O)c1cc(=O)c2c(Cl)cc(Cl)cc2[nH]1`, for which the Potency entry was “inactive”. As for `O=C(c1ccc(OCCCc2cnc[nH]2)cc1)C1CC1`, the entry is “inactive”; as for `Cn1cc(C2=C(c3ccc(Cl)cc3Cl)C(=O)NC2=O)c2ccccc21`, “inactive”. With `Oc1cc(O)cc(/C=C/c2ccc(O)c(O)c2)c1` the figure was 2000 nM (active).
